# Test results from PubChem BioAssay (NCATS).
# Values without a mark were called inactive. Results filed as inconclusive are left out. Activity calls are given as the source filed them. Unless noted, calls follow the shape of the dose curve; as a rule, active = well fitted curve in either direction with a large enough effect (not every such curve was filed as active); inconclusive = small, poorly fitted or top-dose-only effect, or another doubt; inactive = flat fitted curve, though single readings scatter.
# Key:
# [1] = NFAT Signaling Pathway (AID 444); conditions: Jurkat NFAT-bla M1, carbachol, beta-lactamase ratio, 5 h; at 17.2 µM (top of the series) unless noted;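 also: carbachol stimulus at about its EC50 of 1 µM final; % is scaled to controls: 0 for no effect and ±100 for the full control effect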
# Outline: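 Jurkat cells with NFAT-driven β-lactamase reporter and co-expressed M1 receptor, stimulated with carbachol (final 1 uM, ~EC50), compound titration, 5 h at 37 °C. CCF4 loaded 1 h at RT; 460/530 nm ratio gave %activity and AC50.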
# [2] = Stat Signaling Pathway (AID 446); conditions: ME-180 SIE beta-lactamase reporter, IL-6 stimulated, 5 h; at 17.2 µM (top of the series) unless noted;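 also: ME-180 cervical cancer cells given 40 pM IL-6 alongside compound; SIE-controlled beta-lactamase reporter measured as 460/530 nm FRET emission ratio; % is scaled to controls: 0 for no effect and ±100 for the full control effect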
# Outline: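 Reporter line: ME-180 cervical carcinoma, SIE-beta-lactamase. Treatment: compound with 40 pM IL-6, 5 hrs, 37 C, in low-serum OPTI-MEM with 10 mM HEPES pH 7.3. Detection: 460/530 nm fluorescence.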
# [3] = molecular target: Glucocorticoid receptor (Homo sapiens) (UniProt P04150); test: GR-GFP Redistribution (AID 450;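 active = compounds whose dose series gives a full or clear partial fitted curve of increased nuclear translocation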; also: potency is read from the fitted curve at half-maximal effect)
# [4] = molecular target: Glucocorticoid receptor (Homo sapiens) (UniProt P04150); test: GR-EFC Redistribution (AID 451; calls by dose curve; also: potency is read from the fitted curve at half-maximal effect); conditions: CHO-K1 GR-EFC translocation, beta-gal luminescence, 2 h
# Outline: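 CHO-K1 cells expressing nuclear EA and GR-ED fragments of b-gal; compounds titrated up to 46 uM final, 2 h at 37 C. GR nuclear translocation read as complemented b-gal luminescence after 1 h RT detection.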
# [5] = molecular target: Mitogen-activated protein kinase 10 (Mus musculus) (UniProt Q61831); test: JNK3 AlphaScreen Assay (AID 530);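 also: kinase came from lysate of stimulated human HepG2 cells; signal reports phosphorylation of biotinylated GST-cJun 1-79 at Ser73 with 10 µM ATP; % is scaled to controls: 0 for no effect and ±100 for the full control effect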
# Outline: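 Pre-activated (IL-1β/TNFα) JNK3 in HepG2 lysates phosphorylates biotin-GST-cJun(1-79), 10 uM ATP; anti-phospho-cJun(Ser73) AlphaScreen read at room temperature, pH 7.6 Tris buffer. Compounds pre-incubated 15 min as titrations.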
# [6] = molecular target: 3',5'-cyclic-AMP phosphodiesterase 4B (Homo sapiens) (UniProt Q07343); test: qHTS Assay for Inhibitors of PDE-IV (AID 607; active = well fitted activation curve with a large enough effect in the main read-out, with a control signal flat, not every such curve was filed as active; also: % of control where 0% means no effect)
# Outline: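 Cell-based read-out of cAMP via a modified cyclic nucleotide-gated channel and membrane potential dye (535/590 nm) in HEK293 cells expressing PDE4 endogenously. Compounds tested up to 22.9 uM final; 100 uM RO 20-1724 reference.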
# [7] = molecular target: Guanine nucleotide-binding protein G(i) subunit alpha-1 (Homo sapiens) (UniProt P63096); test: qHTS Assay for Inhibitors of RGS12 GoLoco Motif Activity (Green Fluorophore) (AID 879; active = well fitted curve in the direction sought with a large enough effect; an effect the other way counts as inactive or inconclusive;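 also: 0% = labeled peptide with Gαi1 and full inhibition = labeled peptide alone without protein; negative values mean loss of peptide binding seen as reduced polarization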)
# Outline: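 Fluorescence polarization assay: 50 nM Gαi1 with 10 nM FITC-labeled RGS12 GoLoco peptide in 10 mM Tris pH 7.5, 150 mM NaCl, 0.1 mM GDP, 0.05% NP40, 10 min at room temperature with compound.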
# [8] = molecular target: Muscarinic acetylcholine receptor M1 (Rattus norvegicus) (UniProt P08482); test: qHTS Assay for Antagonists of Acetylcholine Muscarinic M1 Receptor: Kinetic Measurement of Intracellular Calcium Response (AID 943; active = well fitted curve in the direction sought with a large enough effect; an effect the other way counts as inactive or inconclusive;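 also: Fluo-4 calcium signal as peak divided by basal fluorescence over 4 min; nearly all actives have a fitted effect of over 75% in size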)
# Outline: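 Rat M1-CHO cells, 2000/well, overnight → Fluo-4 no-wash dye with probenecid, 1 h 37C → compound 10 min, room temp → basal read 6 s → carbachol EC80 (100 nM) → 4 min kinetic read; peak/basal.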
# [9] = molecular target: Pyruvate kinase (Leishmania mexicana) (UniProt Q27686); test: qHTS Validation Assay for Inhibitors of Leishmania Mexicana Pyruvate Kinase (AID 945; active = well fitted curve in the direction sought with a large enough effect; an effect the other way counts as inactive or inconclusive; also: potency is read from the fitted curve at half-maximal effect)
# Outline: (§1)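 Read-out: luminescence from PKLight stop/detection reagent, data normalized to DMSO. Reaction: 0.2 nM E451W LmPYK, 0.5 mM PEP, 0.1 mM ADP, pH 7.2, 1 h room temperature.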
# [10] = molecular target: Pyruvate kinase PKM (Homo sapiens) (UniProt P14618); test: qHTS Assay for Activators of Human Muscle Pyruvate Kinase (AID 954; active = well fitted curve in the direction sought with a large enough effect, not every such curve was filed as active;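 also: 0% = uninhibited enzyme and -100% = no enzyme or full thiadiazolimine inhibition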)
# Outline: (§2)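 Human PKM2 activity is measured as ATP generation, detected by luciferase-coupled luminescence. The enzyme (0.1 nM) acts on 0.5 mM PEP and 0.1 mM ADP for 1 h at ambient temperature; data are normalized to uninhibited and full-inhibition wells.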
# [11] = molecular target: Pyruvate kinase PKM (Homo sapiens) (UniProt P14618); test: qHTS Assay for Inhibitors of Human Muscle Pyruvate Kinase (AID 958; active = well fitted curve in the direction sought with a large enough effect; an effect the other way counts as inactive or inconclusive)
# Outline: as §2
# [12] = molecular target: Pyruvate kinase (Leishmania mexicana) (UniProt Q27686); test: qHTS Validation Assay for Activators of Leishmania Mexicana Pyruvate Kinase (AID 959; active = well fitted curve in the direction sought with a large enough effect; an effect the other way counts as inactive or inconclusive)
# Outline: as §1
# [13] = molecular target: Alpha-galactosidase A (Homo sapiens) (UniProt P06280); test: Counterscreen for Glucocerebrosidase Inhibitors: qHTS Assay for Human alpha-Galactosidase at pH 4.5 (AID 992; active = well fitted curve in the direction sought with a large enough effect; an effect the other way counts as inactive or inconclusive; also: 0% is about no effect)
# Outline: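 Quantitative HTS: compounds tested from 0.7 nM up to 77 uM against 2 nM enzyme with 80 uM 4-MU alpha-D-galactopyranoside. The 20 min room-temperature reaction is stopped with 1M NaOH/1M glycine, pH 10.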
# [14] = qHTS Assay for Identification of Small Molecule Agonists for Hypoxia Response Element Signaling Pathway (AID 914; active = well fitted activation curve with a large enough effect in the signal ratio, with a control signal flat, not every such curve was filed as active; the % refers to the signal ratio; also: % of control where 0% means no effect); conditions: ME-180 (cervical carcinoma) HRE-bla reporter, beta-lactamase ratio, CoCl2, 17 h; activation: active compounds read high
# Outline: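 qHTS titration; ME-180 HRE-bla cells; EC50 CoCl2 co-treatment, 17 h at 37 degrees Celsius; CCF4 dye, ex 405nm, em 460nm and 530nm; %Activity from ratio; AC50.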
# Sequence of Glucocorticoid receptor (Homo sapiens) (P04150 whole entry, looked up, the tested form may be a part): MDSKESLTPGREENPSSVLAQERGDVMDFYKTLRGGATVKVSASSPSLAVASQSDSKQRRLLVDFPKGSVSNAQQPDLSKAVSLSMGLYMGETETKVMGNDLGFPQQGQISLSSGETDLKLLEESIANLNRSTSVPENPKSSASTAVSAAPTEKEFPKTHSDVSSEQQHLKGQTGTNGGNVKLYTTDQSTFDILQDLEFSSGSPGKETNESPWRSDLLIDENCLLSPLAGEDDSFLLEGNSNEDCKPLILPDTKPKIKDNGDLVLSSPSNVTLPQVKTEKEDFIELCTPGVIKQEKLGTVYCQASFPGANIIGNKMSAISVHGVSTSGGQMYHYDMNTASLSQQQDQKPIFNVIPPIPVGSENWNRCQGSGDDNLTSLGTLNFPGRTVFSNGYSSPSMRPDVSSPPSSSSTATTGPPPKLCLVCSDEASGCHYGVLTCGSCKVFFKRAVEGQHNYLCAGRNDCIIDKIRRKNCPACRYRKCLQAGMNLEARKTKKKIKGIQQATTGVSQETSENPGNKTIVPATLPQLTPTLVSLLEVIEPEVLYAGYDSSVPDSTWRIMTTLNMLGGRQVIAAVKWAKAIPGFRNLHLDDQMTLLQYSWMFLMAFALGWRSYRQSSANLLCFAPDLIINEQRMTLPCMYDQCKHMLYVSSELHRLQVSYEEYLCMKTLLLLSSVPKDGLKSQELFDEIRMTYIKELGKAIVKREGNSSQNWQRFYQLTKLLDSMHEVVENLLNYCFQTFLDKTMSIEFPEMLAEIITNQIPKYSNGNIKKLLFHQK
# Sequence of Pyruvate kinase PKM (Homo sapiens) (P14618 whole entry, looked up): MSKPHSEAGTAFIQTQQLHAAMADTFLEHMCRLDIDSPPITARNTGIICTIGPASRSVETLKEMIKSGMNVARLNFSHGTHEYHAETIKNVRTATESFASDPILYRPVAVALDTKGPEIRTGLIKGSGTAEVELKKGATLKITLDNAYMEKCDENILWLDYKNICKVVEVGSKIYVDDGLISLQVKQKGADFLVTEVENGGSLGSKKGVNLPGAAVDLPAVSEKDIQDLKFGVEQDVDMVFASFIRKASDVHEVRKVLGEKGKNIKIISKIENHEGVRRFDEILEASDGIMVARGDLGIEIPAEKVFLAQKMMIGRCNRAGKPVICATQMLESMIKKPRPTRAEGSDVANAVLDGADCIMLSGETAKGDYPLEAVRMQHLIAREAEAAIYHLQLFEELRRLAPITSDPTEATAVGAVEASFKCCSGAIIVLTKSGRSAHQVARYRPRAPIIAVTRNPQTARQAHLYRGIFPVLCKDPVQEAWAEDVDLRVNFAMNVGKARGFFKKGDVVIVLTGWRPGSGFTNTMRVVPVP
# Sequence of Pyruvate kinase (Leishmania mexicana) (Q27686 2-499 E452W): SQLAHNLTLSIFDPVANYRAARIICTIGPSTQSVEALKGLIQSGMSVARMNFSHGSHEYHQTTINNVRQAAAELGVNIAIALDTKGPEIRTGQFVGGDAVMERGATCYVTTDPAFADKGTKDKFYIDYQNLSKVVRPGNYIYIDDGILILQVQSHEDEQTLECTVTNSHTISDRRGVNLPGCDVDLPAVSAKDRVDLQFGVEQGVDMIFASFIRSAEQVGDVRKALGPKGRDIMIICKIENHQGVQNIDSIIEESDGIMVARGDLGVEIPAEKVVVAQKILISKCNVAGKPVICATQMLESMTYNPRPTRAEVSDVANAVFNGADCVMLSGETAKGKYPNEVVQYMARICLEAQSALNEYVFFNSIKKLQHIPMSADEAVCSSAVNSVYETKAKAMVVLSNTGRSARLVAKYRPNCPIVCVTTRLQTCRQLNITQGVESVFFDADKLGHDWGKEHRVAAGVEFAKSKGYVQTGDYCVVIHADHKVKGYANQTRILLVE
# Sequence of Guanine nucleotide-binding protein G(i) subunit alpha-1 (Homo sapiens) (P63096 whole entry, looked up): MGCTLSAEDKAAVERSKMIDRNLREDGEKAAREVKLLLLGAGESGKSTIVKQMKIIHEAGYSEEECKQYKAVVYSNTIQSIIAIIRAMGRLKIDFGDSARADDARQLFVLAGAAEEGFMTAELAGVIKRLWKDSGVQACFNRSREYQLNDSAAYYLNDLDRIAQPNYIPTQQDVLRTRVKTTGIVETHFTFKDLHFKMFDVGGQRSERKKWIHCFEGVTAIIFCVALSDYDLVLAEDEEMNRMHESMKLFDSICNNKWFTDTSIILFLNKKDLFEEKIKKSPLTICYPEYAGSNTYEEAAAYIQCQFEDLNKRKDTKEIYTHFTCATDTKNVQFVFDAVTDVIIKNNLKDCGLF
# Sequence of Alpha-galactosidase A (Homo sapiens) (P06280 whole entry, looked up): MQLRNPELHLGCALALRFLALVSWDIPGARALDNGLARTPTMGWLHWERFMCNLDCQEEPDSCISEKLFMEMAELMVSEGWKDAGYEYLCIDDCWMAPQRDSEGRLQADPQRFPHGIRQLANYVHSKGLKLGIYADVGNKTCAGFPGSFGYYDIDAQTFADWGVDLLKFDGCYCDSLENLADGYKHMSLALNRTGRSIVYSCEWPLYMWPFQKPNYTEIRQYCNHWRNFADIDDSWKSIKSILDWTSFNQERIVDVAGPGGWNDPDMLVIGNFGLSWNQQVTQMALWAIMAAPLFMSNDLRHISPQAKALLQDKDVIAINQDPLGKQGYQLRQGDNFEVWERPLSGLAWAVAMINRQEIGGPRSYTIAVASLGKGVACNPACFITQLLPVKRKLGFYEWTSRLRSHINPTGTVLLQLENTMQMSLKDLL
# Sequence of 3',5'-cyclic-AMP phosphodiesterase 4B (Homo sapiens) (Q07343 whole entry, looked up): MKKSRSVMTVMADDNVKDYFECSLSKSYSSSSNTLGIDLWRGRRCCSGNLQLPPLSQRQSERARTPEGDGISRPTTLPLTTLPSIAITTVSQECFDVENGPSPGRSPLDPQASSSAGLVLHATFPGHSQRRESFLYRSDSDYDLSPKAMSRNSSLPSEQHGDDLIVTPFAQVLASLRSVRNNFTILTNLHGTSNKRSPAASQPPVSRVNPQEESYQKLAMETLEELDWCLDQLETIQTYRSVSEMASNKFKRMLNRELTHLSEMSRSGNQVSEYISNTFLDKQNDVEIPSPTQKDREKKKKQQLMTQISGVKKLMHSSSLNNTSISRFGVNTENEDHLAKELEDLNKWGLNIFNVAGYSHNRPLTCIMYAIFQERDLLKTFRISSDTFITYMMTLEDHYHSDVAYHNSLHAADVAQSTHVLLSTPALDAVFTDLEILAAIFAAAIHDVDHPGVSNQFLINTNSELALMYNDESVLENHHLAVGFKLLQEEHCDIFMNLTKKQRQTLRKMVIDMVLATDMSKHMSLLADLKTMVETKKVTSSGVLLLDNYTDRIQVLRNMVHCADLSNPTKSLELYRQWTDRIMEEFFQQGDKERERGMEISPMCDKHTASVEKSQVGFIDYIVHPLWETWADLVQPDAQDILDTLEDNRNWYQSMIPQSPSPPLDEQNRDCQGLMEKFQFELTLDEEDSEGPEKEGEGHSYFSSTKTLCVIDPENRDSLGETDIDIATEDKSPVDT
# Sequence of Muscarinic acetylcholine receptor M1 (Rattus norvegicus) (P08482 whole entry, looked up): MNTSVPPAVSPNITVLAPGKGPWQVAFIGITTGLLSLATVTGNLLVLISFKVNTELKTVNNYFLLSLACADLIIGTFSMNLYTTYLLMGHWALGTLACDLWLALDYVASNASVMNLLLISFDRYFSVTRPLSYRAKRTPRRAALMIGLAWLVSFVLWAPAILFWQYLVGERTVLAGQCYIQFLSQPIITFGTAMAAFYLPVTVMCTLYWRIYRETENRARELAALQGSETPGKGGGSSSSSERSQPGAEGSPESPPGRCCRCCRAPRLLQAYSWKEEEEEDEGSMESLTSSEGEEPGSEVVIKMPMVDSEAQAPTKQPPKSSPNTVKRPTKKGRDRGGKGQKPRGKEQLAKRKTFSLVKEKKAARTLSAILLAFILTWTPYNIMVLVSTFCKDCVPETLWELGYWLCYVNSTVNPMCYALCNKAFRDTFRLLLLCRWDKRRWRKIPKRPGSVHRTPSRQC
smiles,measurement,setting,value
O=C(/C=C\c1ccc(O)cc1)c1ccc(O)cc1O,"activity change, negative = inhibition",[1],-30% [at 38 µM]
same,"activity, negative = inhibition",[2],25.4% [at 38 µM]
same,Potency,[3],> 46 µM
same,Potency,[4],> 46 µM
same,Potency,[5],inactive
same,Potency,[6],inactive
same,outcome,[7],inactive
same,Potency,[8],inactive
same,Potency,[9],12.6 µM (active)
same,outcome,[10],inactive
same,Potency,[11],15.8 µM (active)
same,Potency,[12],inactive
same,outcome,[13],inactive
O=C(C1=C(O)C(=O)N(CCN2CCOCC2)C1c1cccnc1)c1cc2ccccc2o1 (configuration not stated),"activity change, negative = inhibition",[1],-4.55%
same,"activity, negative = inhibition",[2],3.87%
same,Potency,[3],> 20.6 µM
COCCCNc1nc2c(c(=O)[nH]c(=O)n2C)n1CC(O)COc1ccccc1 (configuration not stated),"activity change, negative = inhibition",[1],16.9%
same,"activity, negative = inhibition",[2],-9.93%
same,Potency,[3],> 20.6 µM
same,activation,[14],-6.56%
Cc1cc(C)n(C(=O)CNC(=O)c2ccc3c(c2)OCCO3)n1,"activity change, negative = inhibition",[1],-6.13%
same,"activity, negative = inhibition",[2],7.28%
same,Potency,[3],> 20.6 µM
same,activation,[14],-10.8%
CS(=O)(=O)CCC(C(=O)n1nnc2ccccc21)N1C(=O)c2ccccc2C1=O (configuration not stated),"activity change, negative = inhibition",[1],-13.1%
same,"activity, negative = inhibition",[2],-20.7%
same,Potency,[3],> 20.6 µM
